Screening data: PubChem BioAssay, Broad Institute
aSyn UTR act: Activators via SNCA 5'UTR binding, MLPCN; alpha-synuclein 5'UTR reporter, activators screen; 300,000 tested, 7.1% active; AID 1814, 2009; activity score, % (tested at 7.5 µM), hits read low; in the data active means activity score below about -60%
Active calls of the source: *. Not all results are given here.

SMILES | aSyn UTR act
COC(=O)c1sc(NC(=O)c2oc3ccccc3c2C)nc1C | -142.1*
CCC(=O)Nc1cccc(-c2cn3ccccc3n2)c1 | -89.3*
O/N=C\c1ccc(-c2ccccc2)o1 | -112.3*
CC(C)(C)c1ccc(C(=O)Nc2ccc([N+](=O)[O-])cn2)cc1 | -71.8*
Cc1ccc(NC(=O)/C=C/c2ccco2)nc1 | -63.5*
Cc1nc2ccc(Cl)cc2nc(C)/c1=N\O | -219.3*
N#C/C(=C(/O)COc1ccccc1)c1nc2ccccc2s1 | -63.1*
S=C(NCCc1ccccc1)NN=C1CCCCCC1 | -159.2*
O=C(CSc1nnc2ccccn12)c1ccc(Cl)cc1 | -67.4*
COc1ccc2cc(-c3nc4ccccc4n3C)c(=O)oc2c1 | -208.5*
O=C(O)c1cc(-c2c[nH]c3ccccc23)nc2cc3ccccc3cc12 | -65.8*
O=C1N=C(N2CCCCC2)S/C1=C\c1ccc(Cl)cc1 | -149.5*
C=CCc1ccc(OCC(O)COCC)c(OC)c1 (stereo not drawn) | -76.3*
O=C(Nc1cccnc1)c1ccc(N2CCCC2)c([N+](=O)[O-])c1 | -87.1*
COc1cc2nc(N3CCN(c4cc(C)ccc4C)CC3)nc(N)c2cc1OC | 94.5
Cc1nnc(NC(=O)c2csc3c2CCCC3)s1 | -99.5*
Oc1ccc(N=Nc2ccccc2C(F)(F)F)c2cccnc12 | 71.6
COc1ccc2nc(NC(=O)C3CCN(C(=O)c4ccco4)CC3)sc2c1 | -73.4*
Cc1ccsc1/C=N/NC(=S)NCCc1ccccc1 | -108.0*
O=C1NC(=Nc2ccccc2)S/C1=C\c1cccs1 | -92.2*
Cc1ccc(-c2nnc(-c3ccc(Br)cc3)o2)o1 | -134.6*
N#C/C(=C\c1ccc(OCc2ccccc2)cc1)C(=O)Nc1ccc(C(=O)O)cc1 | -95.8*
O=C(Nc1cccc2c1CCCC2)c1cc([N+](=O)[O-])ccc1Cl | -79.4*
CCCC(=O)Nc1nc(C)c(-c2csc(Nc3cc(OC)ccc3OC)n2)s1 | 61.2
O=C(CCCN1C(=O)/C(=C/c2ccccc2Cl)SC1=S)NNC(=O)c1ccccc1 | 62.1
SMILES | aSyn UTR act
O=C(/C=C/c1ccc(Cl)cc1Cl)c1ccc[nH]1 | -138.8*
COC(=O)c1ccc2c(c1)C(C)(C)C(/C=C/c1ccc(OC)c(OC)c1OC)=[N+]2C | 101.6
COC(=O)c1sc(NC(=O)CSc2nnnn2C)nc1C | -73.5*
CCCCOC(=O)Nc1nnc(C(C)C)s1 | -127.4*
Cc1ccc(C(=O)n2nc(-c3ccccc3)nc2NCc2ccco2)cc1 | -67.7*
CCN(CC)C(=O)CSc1nc2ccc(NC(=O)CSc3nccn3C)cc2s1 | -65.5*
COc1ccc2nc(SCC(C)=O)c(C#N)cc2c1 | -69.8*
COc1ccc(N=Cc2cccc(C)c2O)cc1Cl | -138.0*
Cc1ccc(-c2ccc(C3C(C#N)=C(N)Oc4n[nH]c(C)c43)o2)cc1 (stereo not drawn) | -107.3*
Cc1cc(/C=C2\SC(N)=NC2=O)c(C)n1-c1ccccc1 | -112.3*
CC(/C=N/Nc1nc(C)cc(C)n1)=C\c1ccc(C(C)C)cc1 | -153.2*
COc1ccc(NC(=O)c2nc(S(=O)(=O)Cc3cccc(C)c3)ncc2Cl)c(OC)c1 | 82.4
CC(C)CNC(=O)C1CCN(Cc2ccc(OCc3ccccc3)cc2)CC1 | -95.0*
COc1ccc2nc(NC(=O)c3cc(C)oc3C)sc2c1 | -140.5*
O=c1cc(-c2ccccc2)[nH]c2cc(Cl)ccc12 | 104.3
COc1ccccc1/C=C/C(=O)NCCC1=CCCCC1 | -149.9*
CSc1ccccc1NC(=O)c1ccc(CN2CCOCC2)cc1 | -96.7*
C/C(=N\NC(=O)c1ccoc1C)c1ccccc1 | -127.4*
CSc1nsc(SCC(=O)Nc2ccccc2F)n1 | -62.6*
CCOC(=O)c1cc2ccc3ccccc3c2s1 | -169.3*
O=c1c(=Nc2ccccc2O)c(=O)c2ccccc12 | -111.6*
C#CCSc1nnc(-c2cccc3ccccc23)o1 | -103.9*
CC(=O)OCCCN1c2ccccc2Nc2nnc(-c3ccccc3)cc21 | -155.3*
COC(=O)c1sc(NC(=O)c2ccc(C)o2)nc1C | -203.0*
O=C(Nc1ccccn1)c1ccc2ccccc2c1O | -143.7*
SMILES | aSyn UTR act
Cc1[nH]c2ccccc2c1/C=C(\C#N)C(=O)NC1CC1 | -80.0*
CC(=O)Nc1ccc(NC(=O)/C(Cl)=C/c2ccccc2)cc1 | -117.5*
Cc1ccc(-n2nnc(-c3cccnc3Cl)n2)cc1 | -78.1*
O=c1[nH]cnc2sc(-c3ccccc3)cc12 | -85.5*
COc1ccc(OCc2cc(C(=O)NC3CCOC(C)(C)C3)no2)c2ccccc12 (stereo not drawn) | -183.3*
O=C(NCCCc1ccccc1)c1ccc(F)cc1 | -101.2*
Cc1ccc2nc(NC(=S)NC(=O)c3ccco3)sc2c1 | -148.0*
COc1ccc(-c2cc(C(=O)N3CCOCC3)no2)cc1 | 72.6
CC(=O)C1=C(C)OC(N)=C(C#N)C1c1cc2cc(C)c(C)cc2nc1Cl (stereo not drawn) | -68.4*
Clc1cccc(-c2cc3nc4c(c(NCc5ccco5)n3n2)CCCC4)c1 | -115.0*
O=C(CCC1CCCCC1)Nc1ccccc1O | -162.6*
CCCc1cc2c(=O)c(-c3ccc4c(c3)OCCO4)coc2cc1OC(=O)c1ccco1 | -286.8*
COc1cccc(Nc2nc(-c3cccnc3)cs2)c1 | -173.1*
O=C(Nc1cccc(O)c1)c1cc(-c2ccc3c(c2)OCO3)on1 | 69.3
